The source of these data is ChEMBL document CHEMBL3988442, “University of Dundee, Small-Polar-MMV Screening Library” (2021).

For some of these results: Results with a measured potency or affinity are listed apart.

Holding throughout (design): scale not given: direction of the effect not stated beside the values
Test [1] concerns the target Protein translocase subunit SecA (Escherichia coli (strain K12)) (UniProt P10408). As to the kind of experiment: Assay to Identify E. coli SecA ATPase Inhibitors. The following applies: 30 µM. In kind it is functional.
Test [2] concerns the target T1, Ubiquitin-activating enzyme e1, putative (Leishmania donovani (strain BPK282A1)) (UniProt E9BSI1).
T1 sequence (whole entry): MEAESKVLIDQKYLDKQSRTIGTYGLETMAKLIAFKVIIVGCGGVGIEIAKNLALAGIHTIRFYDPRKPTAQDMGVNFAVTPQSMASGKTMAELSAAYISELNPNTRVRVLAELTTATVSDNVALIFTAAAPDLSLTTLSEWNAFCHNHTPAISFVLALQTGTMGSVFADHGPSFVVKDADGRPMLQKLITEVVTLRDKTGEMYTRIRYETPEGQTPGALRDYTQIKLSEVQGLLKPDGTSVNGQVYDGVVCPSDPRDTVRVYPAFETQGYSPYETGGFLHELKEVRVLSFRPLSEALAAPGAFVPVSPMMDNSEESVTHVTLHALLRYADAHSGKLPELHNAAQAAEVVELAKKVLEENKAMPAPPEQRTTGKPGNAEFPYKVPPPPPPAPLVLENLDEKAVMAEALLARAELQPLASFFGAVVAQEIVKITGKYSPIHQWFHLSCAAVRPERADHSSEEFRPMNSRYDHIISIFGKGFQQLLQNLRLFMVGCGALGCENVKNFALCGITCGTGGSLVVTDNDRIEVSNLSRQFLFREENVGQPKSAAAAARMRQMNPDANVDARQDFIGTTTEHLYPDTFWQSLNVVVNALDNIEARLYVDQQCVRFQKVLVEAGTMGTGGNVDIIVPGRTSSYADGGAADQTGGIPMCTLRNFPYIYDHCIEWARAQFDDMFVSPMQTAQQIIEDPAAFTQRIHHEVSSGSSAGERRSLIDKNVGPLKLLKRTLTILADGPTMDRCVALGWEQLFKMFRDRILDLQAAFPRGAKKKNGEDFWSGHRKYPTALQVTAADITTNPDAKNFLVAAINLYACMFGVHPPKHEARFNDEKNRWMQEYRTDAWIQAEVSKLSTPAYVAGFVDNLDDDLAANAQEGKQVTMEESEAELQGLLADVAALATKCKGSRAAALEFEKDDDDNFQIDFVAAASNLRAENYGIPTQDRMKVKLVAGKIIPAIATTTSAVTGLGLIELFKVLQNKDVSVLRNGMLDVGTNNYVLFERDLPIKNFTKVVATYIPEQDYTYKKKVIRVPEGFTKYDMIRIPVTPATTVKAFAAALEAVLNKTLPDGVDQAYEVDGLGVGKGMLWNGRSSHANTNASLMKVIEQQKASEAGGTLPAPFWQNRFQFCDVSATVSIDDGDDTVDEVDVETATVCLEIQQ
As to the kind of experiment: Leishmania donovani Ubiquitin Activating Enzyme (LdE1). In kind it is functional. The following applies: 30 µM.

Test [3] concerns the target AMP-activated protein kinase, AMPK (Homo sapiens) (UniProt P54646+O43741+P54619+Q9UGJ0+Q9Y478+Q13131+Q9UGI9). In words: AMP-dependent Kinase enzyme assay. An in vitro enzyme assay that detects ADP turnover that is directly proportional to AMPK activity. This uses naive AMPK that is activated during the assay with MK-8722. The following applies: 30 µM. In kind it is functional.

The target in test [4] is Sialic acid-binding Ig-like lectin 9 (Homo sapiens) (UniProt Q9Y336). As to the kind of experiment: Hs-Siglec9 ALPHAscreen SOP 20170721. Conditions: 10 µM. (Alpha assays give light when donor and acceptor beads are brought close together.)
Sequence of Sialic acid-binding Ig-like lectin 9 (Homo sapiens) (Q9Y336 whole entry): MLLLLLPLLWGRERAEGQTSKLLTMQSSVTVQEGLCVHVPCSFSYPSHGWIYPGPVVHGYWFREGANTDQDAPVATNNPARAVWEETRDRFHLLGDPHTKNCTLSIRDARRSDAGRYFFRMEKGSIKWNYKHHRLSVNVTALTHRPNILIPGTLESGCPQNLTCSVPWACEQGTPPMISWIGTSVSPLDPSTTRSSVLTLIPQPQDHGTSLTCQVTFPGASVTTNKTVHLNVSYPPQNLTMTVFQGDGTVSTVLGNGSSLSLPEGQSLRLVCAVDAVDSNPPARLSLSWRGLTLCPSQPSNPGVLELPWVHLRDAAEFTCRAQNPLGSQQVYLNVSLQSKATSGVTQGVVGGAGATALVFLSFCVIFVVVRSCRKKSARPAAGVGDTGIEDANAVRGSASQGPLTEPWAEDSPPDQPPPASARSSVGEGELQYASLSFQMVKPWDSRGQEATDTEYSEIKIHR
For the next test, the system named is Trypanosoma cruzi. As to the kind of experiment: Trypanosoma cruzi phosphomannomutase and mannose-1-phosphate guanylyltransferase assay. In kind it is functional. Conditions: 10 µM.
For test [5], the target named is T2, Arginase-2, mitochondrial (Homo sapiens) (UniProt P78540).
T2 sequence (whole entry): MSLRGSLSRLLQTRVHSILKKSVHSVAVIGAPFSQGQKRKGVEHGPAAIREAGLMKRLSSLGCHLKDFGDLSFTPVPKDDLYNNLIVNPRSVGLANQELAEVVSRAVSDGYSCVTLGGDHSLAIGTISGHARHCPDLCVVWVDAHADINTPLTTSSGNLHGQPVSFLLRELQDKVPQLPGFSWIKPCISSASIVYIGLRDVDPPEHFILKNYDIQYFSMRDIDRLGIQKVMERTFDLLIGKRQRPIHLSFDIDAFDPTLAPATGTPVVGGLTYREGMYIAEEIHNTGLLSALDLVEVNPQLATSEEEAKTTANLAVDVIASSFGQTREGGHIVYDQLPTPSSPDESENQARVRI
In words: in vitro enzyme assay to detect the production of urea directly proportional to the activity of Arginase II. Further: in the data most compounds retested in dose-response had high values. In kind it is functional. The following applies: 33.3 µM.

Test [6] has as its target T3, Proteasome subunit beta (Trypanosoma cruzi) (UniProt O96673).
T3 sequence (whole entry): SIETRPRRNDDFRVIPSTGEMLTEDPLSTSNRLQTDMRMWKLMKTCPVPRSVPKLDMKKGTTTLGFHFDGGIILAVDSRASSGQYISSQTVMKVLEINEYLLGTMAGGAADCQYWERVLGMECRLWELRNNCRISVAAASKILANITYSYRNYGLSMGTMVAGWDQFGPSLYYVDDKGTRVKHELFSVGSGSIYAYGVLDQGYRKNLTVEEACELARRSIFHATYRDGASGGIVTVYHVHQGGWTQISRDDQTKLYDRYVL
In words: Trypanosoma cruzi proteasome chymotrypsin-like activity (TcProtChymo) assay. Further: in the data most compounds retested in dose-response had high values. In kind it is functional. The following applies: 9.37 µM.

The species named for another test is Homo sapiens. As to the kind of experiment: To identify inhibition of the IFN signalling (Jak-Stat) pathway via expression of an eGFP reporter gene under the control of an IFN-stimulated response element (ISRE) containing MxA promoter. Conditions: 30 µM. In kind it is functional.
Test [7] has as its target T4, Tyrosyl-tRNA synthetase, putative (Trypanosoma cruzi (strain CL Brener)) (UniProt Q4DSP6).
T4 sequence (whole entry): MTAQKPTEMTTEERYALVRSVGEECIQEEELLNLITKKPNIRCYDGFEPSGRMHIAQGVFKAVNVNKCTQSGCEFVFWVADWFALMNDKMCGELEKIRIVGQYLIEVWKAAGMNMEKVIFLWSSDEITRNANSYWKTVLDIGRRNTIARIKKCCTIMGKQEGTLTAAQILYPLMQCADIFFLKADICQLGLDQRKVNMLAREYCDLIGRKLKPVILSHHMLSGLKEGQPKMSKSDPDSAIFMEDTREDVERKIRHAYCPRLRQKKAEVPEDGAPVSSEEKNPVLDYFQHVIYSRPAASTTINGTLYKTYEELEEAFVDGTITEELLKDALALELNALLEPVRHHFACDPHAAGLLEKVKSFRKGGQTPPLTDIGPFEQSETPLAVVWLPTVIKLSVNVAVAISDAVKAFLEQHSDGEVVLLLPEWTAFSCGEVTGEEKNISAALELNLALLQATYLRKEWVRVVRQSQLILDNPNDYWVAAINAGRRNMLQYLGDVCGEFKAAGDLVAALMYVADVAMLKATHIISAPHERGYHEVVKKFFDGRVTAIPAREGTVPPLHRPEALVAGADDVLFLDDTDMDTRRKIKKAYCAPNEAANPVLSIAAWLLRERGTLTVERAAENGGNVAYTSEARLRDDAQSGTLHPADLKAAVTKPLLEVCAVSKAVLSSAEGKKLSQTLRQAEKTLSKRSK
In words: Trypanosoma cruzi tyrosyl tRNA synthetase (TcYRS) _High Tyrosine SOP. Further: in the data most compounds retested in dose-response had high values. The test is classed as functional. The following applies: 30 µM.

Test [8] concerns the target T4, Tyrosyl-tRNA synthetase, putative (Trypanosoma cruzi (strain CL Brener)). In words: Trypanosoma cruzi tyrosyl tRNA synthetase (TcYRS) SOP. In kind it is functional. Conditions: 30 µM.
For test [9], the target named is Chromo domain-containing protein 1 (Saccharomyces cerevisiae (strain ATCC 204508 / S288c) (Baker's yeast)) (UniProt P32657). In words: ScCHD-1 Enzyme Inhibition Assay. Further: in the data most compounds retested in dose-response had high values. In kind it is functional. The following applies: 30 µM.
Sequence of Chromo domain-containing protein 1 (Saccharomyces cerevisiae (strain ATCC 204508 / S288c) (Baker's yeast)) (P32657 whole entry, the tested form may be a part): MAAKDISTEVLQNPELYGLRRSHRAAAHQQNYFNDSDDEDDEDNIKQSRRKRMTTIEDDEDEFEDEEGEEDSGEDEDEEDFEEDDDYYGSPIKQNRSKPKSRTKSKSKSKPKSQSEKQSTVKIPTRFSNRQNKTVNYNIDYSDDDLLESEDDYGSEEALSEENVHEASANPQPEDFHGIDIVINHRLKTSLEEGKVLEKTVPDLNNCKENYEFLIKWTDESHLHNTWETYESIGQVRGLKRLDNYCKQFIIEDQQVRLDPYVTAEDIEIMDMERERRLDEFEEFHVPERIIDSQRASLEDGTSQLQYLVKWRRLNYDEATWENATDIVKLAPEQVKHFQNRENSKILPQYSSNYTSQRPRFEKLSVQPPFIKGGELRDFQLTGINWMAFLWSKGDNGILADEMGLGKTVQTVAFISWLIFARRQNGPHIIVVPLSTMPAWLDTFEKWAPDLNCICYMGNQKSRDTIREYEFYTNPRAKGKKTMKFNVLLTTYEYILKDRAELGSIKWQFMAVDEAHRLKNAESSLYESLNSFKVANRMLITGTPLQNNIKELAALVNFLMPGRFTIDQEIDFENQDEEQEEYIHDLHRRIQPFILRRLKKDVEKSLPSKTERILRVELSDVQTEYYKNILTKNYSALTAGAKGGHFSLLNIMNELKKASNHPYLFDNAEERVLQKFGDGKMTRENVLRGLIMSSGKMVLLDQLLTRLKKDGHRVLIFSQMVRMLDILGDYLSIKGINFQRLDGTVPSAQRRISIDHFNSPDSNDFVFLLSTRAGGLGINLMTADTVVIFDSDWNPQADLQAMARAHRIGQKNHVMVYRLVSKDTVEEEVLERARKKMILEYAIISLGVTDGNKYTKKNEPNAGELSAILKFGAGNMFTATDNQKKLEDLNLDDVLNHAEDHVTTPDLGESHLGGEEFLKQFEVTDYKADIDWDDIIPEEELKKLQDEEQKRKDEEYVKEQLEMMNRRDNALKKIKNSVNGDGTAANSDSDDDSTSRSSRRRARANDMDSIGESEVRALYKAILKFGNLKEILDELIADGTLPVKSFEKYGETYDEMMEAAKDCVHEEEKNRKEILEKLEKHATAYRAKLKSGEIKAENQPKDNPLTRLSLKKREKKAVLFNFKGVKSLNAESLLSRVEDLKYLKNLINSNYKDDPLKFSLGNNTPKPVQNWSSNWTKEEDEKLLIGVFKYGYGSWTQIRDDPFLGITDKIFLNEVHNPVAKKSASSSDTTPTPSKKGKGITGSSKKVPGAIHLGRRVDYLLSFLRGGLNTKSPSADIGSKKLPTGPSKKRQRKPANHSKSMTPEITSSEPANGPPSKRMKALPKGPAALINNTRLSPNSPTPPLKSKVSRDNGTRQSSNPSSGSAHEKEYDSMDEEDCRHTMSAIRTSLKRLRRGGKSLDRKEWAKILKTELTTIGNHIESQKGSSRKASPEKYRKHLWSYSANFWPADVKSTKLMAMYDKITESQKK

Sequence of Protein translocase subunit SecA (Escherichia coli (strain K12)) (P10408 whole entry): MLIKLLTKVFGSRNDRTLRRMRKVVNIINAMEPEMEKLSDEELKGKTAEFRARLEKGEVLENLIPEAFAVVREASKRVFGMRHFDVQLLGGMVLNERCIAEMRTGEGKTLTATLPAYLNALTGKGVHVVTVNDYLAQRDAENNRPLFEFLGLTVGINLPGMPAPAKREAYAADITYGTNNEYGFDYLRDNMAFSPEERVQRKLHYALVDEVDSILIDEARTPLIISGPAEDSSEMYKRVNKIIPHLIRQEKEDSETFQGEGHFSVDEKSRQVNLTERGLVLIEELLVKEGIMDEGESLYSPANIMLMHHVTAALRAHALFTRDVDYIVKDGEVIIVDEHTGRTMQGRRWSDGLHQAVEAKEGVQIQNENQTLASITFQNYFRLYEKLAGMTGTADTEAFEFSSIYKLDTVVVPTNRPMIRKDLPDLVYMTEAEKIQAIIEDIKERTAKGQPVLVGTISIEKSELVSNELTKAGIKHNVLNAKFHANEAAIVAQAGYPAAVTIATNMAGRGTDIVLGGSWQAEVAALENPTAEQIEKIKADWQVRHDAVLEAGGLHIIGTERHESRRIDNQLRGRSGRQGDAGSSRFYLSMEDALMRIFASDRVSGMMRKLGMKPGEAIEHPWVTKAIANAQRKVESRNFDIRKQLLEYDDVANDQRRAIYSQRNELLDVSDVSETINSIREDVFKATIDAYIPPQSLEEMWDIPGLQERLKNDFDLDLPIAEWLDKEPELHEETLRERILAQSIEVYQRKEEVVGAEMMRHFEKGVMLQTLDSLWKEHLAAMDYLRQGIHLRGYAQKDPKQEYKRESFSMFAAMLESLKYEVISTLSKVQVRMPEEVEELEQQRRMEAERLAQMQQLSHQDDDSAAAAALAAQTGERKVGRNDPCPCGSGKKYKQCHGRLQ

Consider `CCC1CN(c2nnc(C)c(C)c2C#N)CCO1` (stereo unspecified), for which the Percent Effect in test [1] was -3.31%; in test [2], 2.63%; in test [3], -17.9%; in test [4], -4.88%; in the test on Trypanosoma cruzi, 6.96%; in test [5], 1.15%. In addition, the Percent Effect is 20.7% in test [6]; 9.86% in the test filed under Homo sapiens; 0.49% in test [7]; 21.9% in test [8]; -13.8% in [9].

For the molecule `C=C(C)C(=O)N1CCC(C(=O)c2cc(C)cnc2N)CC1`, the Percent Effect in [1] is -7.55%; in test [2], 5.33%; in [3], 0.0671%; in test [4], 1.76%; with Trypanosoma cruzi it was 7.09%; in [5], -1.63%. Also, the Percent Effect is 5.55% in [6]; 11.8% in the test listed under Homo sapiens; 7.45% in test [7]; 14.1% in test [8]; -3.43% in [9].

For `CC(C)N(CC(N)=O)Cc1csc(COc2ccc(F)cc2)n1`, the Percent Effect in test [1] was -3.17%; in test [2], 25.3%; in test [3] it was -6.77%; in test [4] it was 1.71%; in the test on Trypanosoma cruzi, 7.65%; in [5], -4.18%. In addition, the Percent Effect was 8.76% in test [6]; 63.8% in the test filed under Homo sapiens; 5.42% in test [7]; 24.1% in [8]; -4.66% in [9].

On to `CC(=O)c1ccc(C(=O)NCCCOC(C)c2ccccc2)s1` (stereo unspecified), for which the Percent Effect in test [1] is -1.12%; in test [2], 7.89%; in test [3] it was 0.104%; in [4], -8.61%; in the test with Trypanosoma cruzi it was 1.07%; in test [5] it was -8.28%. Besides, the Percent Effect in test [6] was 13.9%; in the test listed under Homo sapiens, 21.8%; in test [7], -3.19%; in test [8], 10.4%; in test [9], -1.78%.

Turning to `O=C(NCCN1CCC(c2cccs2)CC1)c1ccccc1C(F)(F)F`, the Percent Effect was -3.22% in [1]; 8.22% in test [2]; 0.699% in test [3]; 8.89% in test [4]; 5.09% in the test with Trypanosoma cruzi; 17.7% in test [5]. The Percent Effect is 17.2% in [6]; 3.57% in the test listed under Homo sapiens; 5.38% in test [7]; 12.5% in test [8]; -4.65% in test [9].

Consider `O=C(N1CCCC1)N1CCO[C@H]2[C@@H](Oc3ccccn3)CC[C@@H]21`, for which the Percent Effect was 0.00913% in [1]; 2.67% in test [2]; 13.9% in [3]; -0.922% in [4]; -4.92% in the test on Trypanosoma cruzi; 4.43% in test [5]. Also, the Percent Effect in [6] is -1.85%; in the test filed under Homo sapiens, 12.7%; in test [7], 4.25%; in test [8], 3.85%; in test [9], 1.67%.

As for `CN(C)C(=O)NCc1cc2n(n1)CCN(C[C@H]1[C@@H]3CNC[C@@H]31)C2`, the Percent Effect in test [1] is -4.24%; in test [2], 13.5%; in test [3], -5.71%; in test [4], 30.6%; in the test with Trypanosoma cruzi, 9.65%; in test [5], 15.7%. The Percent Effect is 9.65% in test [6]; 10.3% in the test filed under Homo sapiens; 3.7% in [7]; 19.5% in [8]; -12.2% in test [9].

Consider `CCc1ccc(C(=O)N2CCN(CC(C)O)CC2)o1` (stereo unspecified), for which the Percent Effect is 0.315% in test [1]; 21.1% in test [2]; -5.4% in [3]; -6.92% in test [4]; 5.08% with Trypanosoma cruzi; 6.13% in [5]. The Percent Effect was 16.2% in [6]; 3.74% in the test filed under Homo sapiens; 1.47% in test [7]; 19.5% in test [8]; -12.7% in [9].

For the molecule `N#Cc1ccc(OCCNc2cccc(C(=O)N3CCOCC3)c2)cc1`, the Percent Effect was -3.6% in [1]; 15.6% in [2]; -1.62% in [3]; 14.6% in test [4]; 6.98% with Trypanosoma cruzi; -8.28% in test [5]. In addition, the Percent Effect in test [6] turned out to be 17.1%; in the test filed under Homo sapiens, 16.8%; in test [7], 2.15%; in test [8] it was 13.6%; in test [9] it was 0.249%.

On to `CC(=O)N1CCN([C@@H]2CC[C@@H](NC(=O)c3cncc(C)c3)[C@H]2O)CC1`, for which the Percent Effect in [1] is -3.3%; in test [2] it was -4.05%; in test [3], 8.93%; in test [4], -4.38%; in the test with Trypanosoma cruzi, -3.75%; in test [5], -2.09%. Further, the Percent Effect in test [6] is -3.28%; in the test filed under Homo sapiens it was 18.6%; in test [7], -2.15%; in [8], -11.7%; in [9] it was 15.5%.

On to `Cc1cc(C)n(CC(=O)N2CCC(NS(C)(=O)=O)CC2)n1`, for which the Percent Effect in test [1] was -2.87%; in [2], 15.8%; in [3] it was 1.32%; in [4], 0.107%; with Trypanosoma cruzi, -1.69%; in [5], -2.3%. For the same molecule, the Percent Effect was 8.69% in test [6]; -0.413% in the test filed under Homo sapiens; 5.39% in [7]; 12.2% in test [8]; -9.21% in test [9].
